Holding throughout (experiment): NCI-60 one-dose screen, 48 h (100 = growth as untreated, 0 = no growth, -100 = all killed)
What all share (settings): 10 µM unless noted

Test [1] relates to T-47D breast.
The subject of test [2] is BT-549 breast.
The subject of test [3] is MDA-MB-435 melanoma.
Test [4] concerns SW-620 colon.
In test [5] the test system is MCF7 breast.
Test [6] has as its system HCT-116 colon.
The subject of test [7] is HCC-2998 colon.
Test [8] deals with KM12 colon.

This is part of a sample that, as a whole, favours compounds with a hit. Of some 83,000 tested, about 20% had one in any assay.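 Cells were grown in 96-well plates and exposed to the test compound at a single concentration for 48 hours; results are reported as percent growth, with values below 10 considered active.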 A number with no mark means an inactive call. Activity calls are given as the source filed them.

On to `COc1ccc(/C=N\NC(=O)c2cc(-c3ccc(Br)cc3)n(-c3ccc(S(N)(=O)=O)cc3)n2)cc1`, for which the growth in test [1] was 30.9%; in test [2], 76.1%; in test [3], -43.8% (active); in test [4], 36.9%; in test [5], 18.3%; in test [6], 28.4%. The growth is 66% in test [7] and 30.8% in test [8].

As for `Cc1cc(NCc2cc(Nc3ccnc4cc(Cl)ccc34)ccc2F)nc(N2CCOCC2)n1`, the growth in test [1] was -54.8% (active); in test [2], 75.3%; in test [3] it was -18.4% (active); in test [4], 32.5%; in test [5], 6.18% (active); in test [6] it was 2.23% (active). Besides, the growth in test [7] was 55.8%; in test [8] it was 44%.

Turning to `COc1cc(/C=C/C(=O)c2c(C)nc3ccccc3c2/C=C/c2ccc(C)cc2)cc(OC)c1OC`, the growth is 19% in test [1]; 35.6% in test [2]; 11.1% in test [3]; 3.22% (active) in test [4]; 17.1% in test [5]; -70.3% (active) in test [6]. Moreover, the growth in test [7] was -21.3% (active); in test [8], 13.2%.

As for `CC1(c2ccccc2)NC(=O)N(NC(=O)CSc2nc(-c3cccs3)nc3ccccc23)C1=O` (centres undefined), the growth was 95.9% in test [1]; 110% in test [2]; 103% in test [3]; 109% in test [4]; 106% in test [5]; 93.6% in test [6]. In addition, the growth is 98.4% in test [7] and 103% in test [8].

`CCCCC1CCCCN1C(=O)OCC` (centres undefined): the growth in test [1] was 89.2%; in test [2], 73.9%; in test [3] it was 111%; in test [4], 106%; in test [5], 107%; in test [6], 94%. In addition, the results for the growth in test [7] and in test [8] were 101% and 123%, respectively.

With `O=[N+]([O-])c1ccc(-c2cc(-c3ccc(Nc4nc(Nc5ccc(Cl)cc5)nc(Nc5ccc(Cl)cc5)n4)cc3)no2)cc1`, the growth was 97.2% in test [1]; 103% in test [2]; 103% in test [3]; 96.6% in test [4]; 83.1% in test [5]; 83.7% in test [6]. Also, the figures for the growth in test [7] and in test [8] were 78.2% and 105%, respectively.

Consider `O=C(O)C1CCC(=O)N1C(=O)OCc1ccccc1` (centres undefined), for which the growth in test [1] is 108%; in test [2] it was 112%; in test [3], 91.3%; in test [4] it was 101%; in test [5], 91.6%; in test [6], 107%. For the same compound, the growth in test [7] was 104%; in test [8] it was 115%.

Turning to `Cc1ccccc1NC(=O)N/C(N)=N/c1nc(C)c(C)s1`, the growth was 36.2% in test [1]; 66.3% in test [2]; -46.9% (active) in test [3]; 25% in test [4]; 21.4% in test [5]; 21.7% in test [6]. The figures for the growth in test [7] and in test [8] were 22.1% and 35%, respectively.

Regarding `CN(c1ccccc1)c1ccc2c(c1)OCCC21CC1Nc1cnccc1C(=O)O` (centres undefined), the growth in test [1] was 72.6%; in test [2] it was 64.8%; in test [3] it was 82.6%; in test [4] it was 80.2%; in test [5], 65.8%; in test [6], 33%. In addition, the results for the growth in test [7] and in test [8] were 68.2% and 64.2%, respectively.

Regarding `O=C(Nc1ccccc1-c1nc2ccccc2c(=O)[nH]1)c1cc2ccccc2[nH]1`, the growth in test [1] is 70.1%; in test [2], 85.3%; in test [3], 106%; in test [4] it was 94.2%; in test [5], 68%; in test [6], 83.5%. In addition, the growth is 104% in test [7] and 88.2% in test [8].

Regarding `COc1cc(Cn2ncc3ccc(NC(=O)c4cc5ccccc5oc4=N)cc32)cc(OC)c1OC`, the growth in test [1] is 39.6%; in test [2] it was 43.6%; in test [3] it was -16.1% (active); in test [4], 43.5%; in test [5], 25%; in test [6], 26.6%. In addition, the figures for the growth in test [7] and in test [8] were 85% and 32.5%, respectively.

Turning to `N#Cc1c(N)nn(C(=O)c2ccc(NC(=O)c3ccccn3)cc2)c1-c1ccc(Cl)cc1`, the growth is -16.7% (active) in test [1]; 15.5% in test [2]; 33.9% in test [3]; 13.9% in test [4]; 36.4% in test [5]; 12.4% in test [6]. Moreover, the values for the growth in test [7] and in test [8] were 14.9% and -26.3% (active), respectively.

On to `CC1OC(O[C@H]2/C=C/C=C/C=C/C=C/C=C/C=C/C=C/[C@H](C)[C@@H](O)[C@@H](C)[C@H](C)OC(=O)CC(O)CC(O)CCC(O)C(O)CC(O)C[C@]3(O)C[C@H](O)C(C(=O)O)C(C2)O3)C(O)[C@H](N)C1O` (some centres undefined), for which the growth in test [1] is 54.3%; in test [2] it was 36.6%; in test [3] it was -69.5% (active); in test [4], -24.9% (active); in test [5] it was 28.8%; in test [6] it was -38.1% (active). Moreover, the growth is 53.5% in test [7] and 41.6% in test [8].

As for `Cc1ccc2nc(C)c(-c3nnc(SCc4ccc(C#N)cc4)o3)n2c1`, the growth is 89.3% in test [1]; 85.8% in test [2]; 101% in test [3]; 105% in test [4]; 77.8% in test [5]; 91.8% in test [6]. Also, the growth in test [7] was 108%; in test [8], 106%.

For the compound `N/C(=N\c1nc2ccccc2s1)NC(=O)Nc1cccc(Cl)c1`, the growth in test [1] was 42.6%; in test [2] it was 42.8%; in test [3], 1.08% (active); in test [4] it was 31.9%; in test [5], 21.2%; in test [6], 16%. In addition, the values for the growth in test [7] and in test [8] were 73% and 22.9%, respectively.

As for `O=c1[nH]c2ccccc2n1C1CCN(CCOc2ccccc2)CC1`, the growth in test [1] was 87.5%; in test [2] it was 90.3%; in test [3], 97.7%; in test [4], 103%; in test [5], 81.3%; in test [6], 84.7%. Further, the growth in test [7] was 98.5%; in test [8], 96.9%.

For the compound `Clc1cc(Cl)cc(Nc2ccc3cc(OCCCN4CCOCC4)ccc3n2)c1`, the growth in test [1] was 32%; in test [2], 88.5%; in test [3], 34.1%; in test [4], -8.79% (active); in test [5], 8.56% (active); in test [6], 19.8%. Further, the growth in test [7] is -17.6% (active); in test [8] it was 8.59% (active).

As for `COc1ccc(-c2nc(SC(C)C)nc(NNC(N)=S)c2C#N)cc1`, the growth in test [1] was 51.6%; in test [2], 77.2%; in test [3], -46.4% (active); in test [4] it was 22.2%; in test [5], 30.7%; in test [6] it was 75.1%. The values for the growth in test [7] and in test [8] were 63.7% and 39.2%, respectively.

With `CC1=C([Se]CC(OC(=O)[C@@H](CO)NC(=O)OC(C)(C)C)C(=O)NC(C)(C)C)C(=O)c2ccccc2C1=O` (some centres undefined), the growth is -54.1% (active) in test [1]; -100% (active) in test [2]; -82.4% (active) in test [3]; -85.9% (active) in test [4]; -72.6% (active) in test [5]; -100% (active) in test [6]. The growth in test [7] was -89.9% (active); in test [8], -77.7% (active).

Regarding `COc1ccc(/C=N/C2=C(C#N)C(c3ccc(OC)cc3)c3ccc4ccccc4c3O2)cc1` (centres undefined), the growth in test [1] is 73.6%; in test [2], 84%; in test [3], -10.9% (active); in test [4] it was 43.3%; in test [5] it was 34.4%; in test [6] it was 71.7%. For the same compound, the values for the growth in test [7] and in test [8] were 97.4% and 59.4%, respectively.

For `COc1ccc(/C=C/c2c(C(=O)/C=C/c3cccs3)c(C)nc3ccccc23)cc1`, the growth in test [1] was 47.8%; in test [2], 94.3%; in test [3], 68.5%; in test [4], 82.5%; in test [5] it was 53.9%; in test [6] it was 47.5%. In addition, the growth in test [7] is 85.6%; in test [8], 78.9%.

As for `COc1cccc(-c2nn(-c3ccccc3)cc2-c2ccnc(NCCCNC(=O)c3ccc(F)cc3)c2)c1`, the growth in test [1] is -0.248% (active); in test [2], 29.8%; in test [3], -16.7% (active); in test [4], 33%; in test [5] it was 18.6%; in test [6] it was 13.1%. Moreover, the growth in test [7] is 40.2%; in test [8], 18.7%.

For the compound `CNC(=O)c1cc(Oc2cccc3nc(Nc4ccc(F)c(Cl)c4)ccc23)ccn1`, the growth in test [1] is 66%; in test [2] it was 62.9%; in test [3], 60.5%; in test [4] it was 20.3%; in test [5], 35.1%; in test [6] it was 17.6%. In addition, the growth in test [7] was 101%; in test [8] it was 63.5%.

As for `COc1cc(/C=N/Nc2ncc(-c3cc4cc5c(cc4o3)OCO5)s2)cc(OC)c1OC`, the growth was 45.9% in test [1]; 15.2% in test [2]; 18.9% in test [3]; 55.4% in test [4]; 53.4% in test [5]; 28.5% in test [6]. Besides, the growth in test [7] was 82.1%; in test [8] it was 23.5%.

As to `Cc1cc(NCc2cc(Nc3ccnc4cc(Cl)ccc34)ccc2F)nc(N2CCCC2)n1`, the growth in test [1] was -59.7% (active); in test [2], 58.1%; in test [3], -94.7% (active); in test [4], -1.87% (active); in test [5] it was -14.1% (active); in test [6], -53.5% (active). Also, the growth in test [7] was -67.9% (active); in test [8] it was 12%.

With `Fc1cnc(NC2CC2)nc1-c1cnc2ccc(N3CCOCC3)cn12`, the growth was 7.29% (active) in test [1]; -5.41% (active) in test [2]; 0.301% (active) in test [3]; 5.59% (active) in test [4]; 2.32% (active) in test [5]; 3.97% (active) in test [6]. Besides, the growth in test [7] is 1.18% (active); in test [8], -2.57% (active).

Regarding `Cc1ccc(Nc2ccc(Nc3ccc(C)cc3)c3c2C(=O)c2cccc(O)c2C3=O)cc1`, the growth is 104% in test [1]; 113% in test [2]; 104% in test [3]; 99.4% in test [4]; 87.6% in test [5]; 99% in test [6]. Also, the figures for the growth in test [7] and in test [8] were 109% and 92.7%, respectively.

Turning to `COC(=O)[C@]12CC[C@@H](C)[C@H](C)[C@@H]1C1=CC[C@@H]3[C@@]4(C)C(C=O)=C[C@@](C)(COS(C)(=O)=O)C4[C@H](O)C[C@@]3(C)[C@]1(C)CC2` (some centres undefined), the growth was -29.4% (active) in test [1]; -49.6% (active) in test [2]; -21.5% (active) in test [3]; -51.4% (active) in test [4]; -16% (active) in test [5]; -85.3% (active) in test [6]. Moreover, the growth in test [7] was -85% (active); in test [8], -75.4% (active).

The values are drawn from PubChem BioAssay (NCI).
